Key:
Settings in all cases: Compound Concentration (nM):1000
[1] = test system: CSNK2A2
[2] = test system: T1, CTK
T1 construct: gene MATK

[3] = test system: DAPK1
[4] = test system: DAPK2
[5] = test system: DAPK3
[6] = test system: T2, DCAMKL1
T2 construct: gene DCLK1

[7] = test system: T3, DCAMKL2
T3 construct: gene DCLK2

[8] = test system: T4, DCAMKL3
T4 construct: gene DCLK3

[9] = test system: DDR1
[10] = test system: DDR2
[11] = test system: T5, DLK
T5 construct: gene MAP3K12

[12] = test system: T6, DMPK2
T6 construct: gene CDC42BPG

[13] = test system: DMPK
[14] = test system: T7, DRAK1
T7 construct: gene STK17A

[15] = test system: T8, DRAK2
T8 construct: gene STK17B

[16] = test system: DYRK1A
[17] = test system: DYRK1B
[18] = test system: DYRK2
[19] = test system: EGFR(E746-A750del)
[20] = test system: EGFR(G719C)
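Also: KINOMEscan scanMAX binding as percent activity remaining versus control; lower means stronger binding.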

| SMILES | Percent Control [1] | Percent Control [2] | Percent Control [3] | Percent Control [4] | Percent Control [5] | Percent Control [6] | Percent Control [7] | Percent Control [8] | Percent Control [9] | Percent Control [10] | Percent Control [11] | Percent Control [12] | Percent Control [13] | Percent Control [14] | Percent Control [15] | Percent Control [16] | Percent Control [17] | Percent Control [18] | Percent Control [19] | Percent Control [20] |
| --- | --- | --- | --- | --- | --- | --- | --- | --- | --- | --- | --- | --- | --- | --- | --- | --- | --- | --- | --- | --- |
| COc1cc2ncnc(Nc3ccc4c(cnn4Cc4ccccc4)c3)c2cc1OC.Cl [GW282449A] | 100% | 84% | 100% | 100% | 100% | 100% | 100% | 100% | 91% | 100% | 87% | 100% | 100% | 100% | 100% | 100% | 97% | 87% | 6.7% | 0% |
| COc1cccc(-n2ncc3c(N/N=C/c4ccncc4)ncnc32)c1 [GW784752X] | 2.9% | 99% | 100% | 94% | 93% | 86% | 100% | 71% | 100% | 100% | 82% | 100% | 100% | 73% | 87% | 18% | 95% | 17% | 75% | 90% |
| CC1=C(C(=O)Nc2ccc3[nH]ncc3c2)C(c2ccc3ccccc3c2)CC(=O)N1 (centres unmarked) [GSK270822A] | 80% | 54% | 95% | 100% | 100% | 90% | 74% | 94% | 79% | 90% | 68% | 94% | 100% | 95% | 84% | 92% | 83% | 66% | 100% | 53% |
| C/C(Nc1ccc(S(N)(=O)=O)cc1)=C1/C(=O)Nc2ccccc21 [GW335962X] | 21% | 84% | 94% | 93% | 96% | 80% | 80% | 100% | 95% | 100% | 73% | 97% | 99% | 100% | 97% | 77% | 93% | 46% | 100% | 91% |
| COc1cccc(-c2c[nH]c3c(N/N=C/c4ccncc4)ncnc23)c1 [GW814408X] | 1.5% | 100% | 100% | 100% | 100% | 100% | 100% | 56% | 86% | 60% | 87% | 82% | 100% | 17% | 32% | 7.6% | 24% | 8.3% | 12% | 27% |
| Cl.O=C(Nc1ccc(Oc2ccc3[nH]c(NC(=O)c4ccccc4)nc3c2)cc1)Nc1cc(C(F)(F)F)ccc1F [GW709042A] | 72% | 100% | 100% | 100% | 100% | 92% | 96% | 100% | 0% | 16% | 77% | 86% | 100% | 100% | 100% | 100% | 100% | 97% | 94% | 71% |
| CC(C)COC(=O)c1ccc2c(c1)/C(=C/Nc1ccc(S(N)(=O)=O)cc1)C(=O)N2 [GW416981X] | 1.5% | 100% | 24% | 9.4% | 9.8% | 38% | 100% | 4.6% | 100% | 100% | 14% | 100% | 100% | 0.3% | 5.5% | 26% | 45% | 18% | 82% | 4.6% |
| Cc1cc(O)cc(C)c1/C=C/c1cncc(C(N)=O)c1 [GW435821X] | 78% | 98% | 100% | 100% | 100% | 87% | 100% | 100% | 40% | 74% | 90% | 100% | 100% | 100% | 100% | 93% | 100% | 75% | 69% | 89% |
| CCn1c(-c2nonc2N)nc2c(C#CC(C)(C)O)nc(OCCNC)cc21.Cl [GSK949675] | 97% | 100% | 100% | 100% | 100% | 100% | 100% | 66% | 100% | 100% | 86% | 100% | 100% | 100% | 100% | 70% | 100% | 87% | 97% | 100% |
| COc1cc2ncn(-c3cc(O[C@H](C)c4ccccc4Cl)c(C(N)=O)s3)c2cc1OC [GSK237701A] | 34% | 78% | 55% | 81% | 79% | 77% | 100% | 100% | 100% | 74% | 59% | 91% | 100% | 100% | 89% | 92% | 100% | 68% | 85% | 64% |

Source: publication PMC7826789 (International Journal of Molecular Sciences, 2021)
